Test results as given in the supplement of paper PMC8728848.
Only a selection was taken, and the strongest signals are over-represented in it overall.

Assays:
Assay in all cases: glycan array binding signal (z-score within array); higher = stronger binding
Conditions in all cases: glycan notation: IUPAC condensed, linker removed
[1] = test system: Fuc(a1-3)[Gal(b1-4)]GlcNAc(b1-3)Gal(b1-3)[Fuc(a1-4)]GlcNAc
In short: (§1)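 The binding signal is a Z-score computed within each array and averaged over linkers. Arrays of the same protein sequence at different concentrations or buffers were also averaged together. Data originate from 3228 arrays in the Consortium for Functional Glycomics database, kept only where the protein sequence was available.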

[2] = test system: Fuc(a1-3)[Gal(b1-4)]GlcNAc(b1-4)Gal(b1-4)[Fuc(a1-3)]GlcNAc(b1-4)Gal(b1-4)[Fuc(a1-3)]GlcNAc
In short: as §1

[3] = test system: Fuc(a1-3)[Gal(b1-4)]GlcNAc(b1-4)Gal(b1-4)[Fuc(a1-3)]GlcNAc
In short: as §1

[4] = test system: Fuc(a1-3)[Gal(b1-4)]GlcNAc
In short: as §1

Gal(a1-3)Gal(b1-3)Glc = test system: Gal(a1-3)Gal(b1-3)Glc
In short: as §1

[5] = test system: Fuc(a1-3)[Gal(b1-4)]GlcNAc(b1-3)Gal(b1-4)[Fuc(a1-3)]GlcNAc(b1-3)Gal(b1-4)[Fuc(a1-3)]GlcNAc
In short: as §1

[6] = test system: Fuc(a1-3)[Gal(b1-4)]GlcNAc(b1-3)Gal(b1-4)[Fuc(a1-3)]GlcNAc
In short: as §1

[7] = test system: Fuc(a1-3)[Gal(b1-4)]GlcNAc(b1-6)GalNAc
In short: as §1

[8] = test system: Fuc(a1-3)[Gal(b1-4)]GlcNAc6S
In short: as §1

Fuc(a1-4)GlcNAc = test system: Fuc(a1-4)GlcNAc
In short: as §1

Gal(a1-3)Gal(b1-3)GlcNAc = test system: Gal(a1-3)Gal(b1-3)GlcNAc
In short: as §1

[9] = test system: Gal(a1-3)Gal(b1-4)GlcNAc(b1-2)Man(a1-3)[Gal(a1-3)Gal(b1-4)GlcNAc(b1-2)Man(a1-6)]Man(b1-4)GlcNAc(b1-4)GlcNAc
In short: as §1

[10] = test system: Fuc(a1-3)[Gal(b1-4)]GlcNAc(b1-6)[Gal(b1-3)GlcNAc(b1-3)]Gal(b1-4)Glc
In short: as §1

Fuc(b1-3)GlcNAc = test system: Fuc(b1-3)GlcNAc
In short: as §1

[11] = test system: Fuc(a1-3)[Gal3S(b1-4)]Glc6S
In short: as §1

[12] = test system: Gal(a1-3)Gal(b1-3)GlcNAc(b1-2)Man(a1-3)[Gal(a1-3)Gal(b1-3)GlcNAc(b1-2)Man(a1-6)]Man(b1-4)GlcNAc(b1-4)GlcNAc
In short: as §1

[13] = test system: Gal(a1-3)Gal(b1-3)GlcNAc(b1-3)GalNAc
In short: as §1

[14] = test system: Fuc(a1-3)[Neu5Ac(a2-3)]Gal(b1-4)GlcNAc(b1-3)GalNAc
In short: as §1

[15] = test system: Gal(a1-3)Gal(b1-3)[Fuc(a1-4)]GlcNAc(b1-2)Man(a1-3)[Gal(a1-3)Gal(b1-3)[Fuc(a1-4)]GlcNAc(b1-2)Man(a1-6)]Man(b1-4)GlcNAc(b1-4)GlcNAc
In short: as §1

Avaren (Actinomycete K97), sequence (chain, as listed by the source): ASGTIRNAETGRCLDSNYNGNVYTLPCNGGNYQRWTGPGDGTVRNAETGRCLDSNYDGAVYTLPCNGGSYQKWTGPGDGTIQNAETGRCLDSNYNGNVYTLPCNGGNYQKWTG
SRLC (Mus musculus), Q8VIF6, sequence (Q8VIF6 other isoform, or with tags, fused parts or gaps): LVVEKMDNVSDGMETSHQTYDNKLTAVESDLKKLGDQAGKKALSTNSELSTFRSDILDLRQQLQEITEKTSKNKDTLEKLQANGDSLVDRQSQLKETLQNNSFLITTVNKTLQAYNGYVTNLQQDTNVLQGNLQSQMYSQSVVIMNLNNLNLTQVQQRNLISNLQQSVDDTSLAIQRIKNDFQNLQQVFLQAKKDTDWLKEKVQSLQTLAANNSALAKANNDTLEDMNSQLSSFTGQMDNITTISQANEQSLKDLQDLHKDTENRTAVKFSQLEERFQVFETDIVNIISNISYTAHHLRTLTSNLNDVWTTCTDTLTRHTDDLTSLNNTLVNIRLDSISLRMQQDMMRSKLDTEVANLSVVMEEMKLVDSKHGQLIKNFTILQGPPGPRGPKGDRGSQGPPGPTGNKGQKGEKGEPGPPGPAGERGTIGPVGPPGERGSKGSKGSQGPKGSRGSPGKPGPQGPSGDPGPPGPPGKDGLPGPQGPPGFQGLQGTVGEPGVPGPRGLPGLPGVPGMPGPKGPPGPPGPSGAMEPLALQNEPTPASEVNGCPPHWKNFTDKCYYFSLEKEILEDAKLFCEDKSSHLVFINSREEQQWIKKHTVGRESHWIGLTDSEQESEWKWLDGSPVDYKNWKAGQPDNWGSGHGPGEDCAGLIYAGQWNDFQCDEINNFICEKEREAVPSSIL
C3b (Homo sapiens), P01024, sequence (P01024 23-667): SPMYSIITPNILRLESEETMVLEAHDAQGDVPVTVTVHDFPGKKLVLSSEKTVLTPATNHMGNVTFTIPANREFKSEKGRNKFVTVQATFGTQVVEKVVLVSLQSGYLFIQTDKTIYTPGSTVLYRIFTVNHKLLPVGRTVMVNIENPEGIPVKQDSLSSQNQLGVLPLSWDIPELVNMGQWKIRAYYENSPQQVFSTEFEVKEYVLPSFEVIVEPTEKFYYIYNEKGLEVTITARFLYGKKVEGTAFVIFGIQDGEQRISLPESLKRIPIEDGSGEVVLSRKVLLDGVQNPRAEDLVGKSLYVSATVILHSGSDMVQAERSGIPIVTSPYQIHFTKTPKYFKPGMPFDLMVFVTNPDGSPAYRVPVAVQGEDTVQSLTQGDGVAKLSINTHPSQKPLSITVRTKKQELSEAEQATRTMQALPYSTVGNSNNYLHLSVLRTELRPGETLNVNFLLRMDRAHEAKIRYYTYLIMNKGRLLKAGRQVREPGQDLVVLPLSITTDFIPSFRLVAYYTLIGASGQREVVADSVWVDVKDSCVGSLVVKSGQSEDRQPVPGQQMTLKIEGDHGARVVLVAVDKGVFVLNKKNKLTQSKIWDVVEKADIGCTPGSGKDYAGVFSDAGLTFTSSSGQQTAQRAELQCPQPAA
PILRb (Mus musculus), Q2YSF2, sequence (Q2YSF2 entry or part of it): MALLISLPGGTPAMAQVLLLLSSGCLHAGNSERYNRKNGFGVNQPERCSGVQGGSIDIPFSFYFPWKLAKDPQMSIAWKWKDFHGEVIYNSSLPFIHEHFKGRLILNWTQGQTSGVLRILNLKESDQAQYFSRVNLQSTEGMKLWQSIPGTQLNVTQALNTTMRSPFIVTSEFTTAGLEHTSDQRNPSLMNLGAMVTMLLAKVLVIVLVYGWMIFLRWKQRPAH
Aggrecan (Rattus norvegicus), NP_071526, sequence (chain, as listed by the source): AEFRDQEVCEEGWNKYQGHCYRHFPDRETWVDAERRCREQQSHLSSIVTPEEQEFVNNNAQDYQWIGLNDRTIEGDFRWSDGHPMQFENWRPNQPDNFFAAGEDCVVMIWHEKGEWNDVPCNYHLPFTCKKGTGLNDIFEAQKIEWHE
Neurocan (Homo sapiens), O14594, sequence (O14594 other isoform, or with tags, fused parts or gaps): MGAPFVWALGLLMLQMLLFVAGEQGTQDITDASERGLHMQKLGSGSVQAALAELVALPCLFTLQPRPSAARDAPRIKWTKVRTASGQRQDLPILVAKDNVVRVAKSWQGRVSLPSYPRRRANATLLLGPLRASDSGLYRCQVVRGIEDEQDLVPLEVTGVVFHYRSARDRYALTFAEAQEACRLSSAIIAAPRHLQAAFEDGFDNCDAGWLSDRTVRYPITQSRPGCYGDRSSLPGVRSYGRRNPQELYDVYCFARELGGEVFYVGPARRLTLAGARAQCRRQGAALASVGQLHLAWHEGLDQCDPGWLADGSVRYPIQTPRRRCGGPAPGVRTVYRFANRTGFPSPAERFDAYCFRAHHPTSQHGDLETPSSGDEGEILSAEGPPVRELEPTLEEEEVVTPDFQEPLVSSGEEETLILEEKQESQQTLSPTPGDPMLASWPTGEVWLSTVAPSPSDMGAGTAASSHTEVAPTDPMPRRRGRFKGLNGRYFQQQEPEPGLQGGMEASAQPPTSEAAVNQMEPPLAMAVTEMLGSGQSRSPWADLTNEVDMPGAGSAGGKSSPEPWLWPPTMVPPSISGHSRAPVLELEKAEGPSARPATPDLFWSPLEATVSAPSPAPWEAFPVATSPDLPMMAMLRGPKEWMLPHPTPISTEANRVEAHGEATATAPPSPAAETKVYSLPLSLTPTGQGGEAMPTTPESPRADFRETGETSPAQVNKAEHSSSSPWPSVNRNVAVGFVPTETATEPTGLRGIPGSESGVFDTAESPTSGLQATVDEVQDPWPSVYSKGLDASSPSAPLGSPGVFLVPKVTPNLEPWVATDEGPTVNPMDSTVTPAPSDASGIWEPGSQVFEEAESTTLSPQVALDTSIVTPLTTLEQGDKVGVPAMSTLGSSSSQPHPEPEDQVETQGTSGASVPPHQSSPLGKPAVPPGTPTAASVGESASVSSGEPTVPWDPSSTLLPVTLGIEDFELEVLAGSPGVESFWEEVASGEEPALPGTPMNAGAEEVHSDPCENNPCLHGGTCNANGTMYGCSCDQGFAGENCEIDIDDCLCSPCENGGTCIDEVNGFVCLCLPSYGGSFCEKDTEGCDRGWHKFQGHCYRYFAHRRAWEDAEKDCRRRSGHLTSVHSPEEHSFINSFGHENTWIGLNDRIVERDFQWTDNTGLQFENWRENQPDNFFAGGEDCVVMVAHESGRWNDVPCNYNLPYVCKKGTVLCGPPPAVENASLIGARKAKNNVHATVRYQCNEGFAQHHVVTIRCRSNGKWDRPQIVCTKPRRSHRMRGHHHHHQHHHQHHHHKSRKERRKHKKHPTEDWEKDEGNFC
CHT (Homo sapiens), sequence (chain, as listed by the source): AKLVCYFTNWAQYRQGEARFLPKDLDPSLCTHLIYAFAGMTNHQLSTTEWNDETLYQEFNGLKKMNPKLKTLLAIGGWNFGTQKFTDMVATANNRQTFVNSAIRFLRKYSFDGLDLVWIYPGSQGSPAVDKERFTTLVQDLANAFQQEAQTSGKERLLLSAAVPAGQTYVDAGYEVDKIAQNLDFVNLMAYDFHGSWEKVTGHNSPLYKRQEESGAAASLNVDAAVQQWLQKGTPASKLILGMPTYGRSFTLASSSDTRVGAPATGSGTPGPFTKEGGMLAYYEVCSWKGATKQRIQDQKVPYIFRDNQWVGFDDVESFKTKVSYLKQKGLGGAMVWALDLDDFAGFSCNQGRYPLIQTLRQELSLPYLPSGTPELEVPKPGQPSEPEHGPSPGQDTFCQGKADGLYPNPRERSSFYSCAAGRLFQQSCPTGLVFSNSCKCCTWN
Regenerating Gene IV (Homo sapiens), Q9BYZ8, sequence (Q9BYZ8 whole entry, looked up): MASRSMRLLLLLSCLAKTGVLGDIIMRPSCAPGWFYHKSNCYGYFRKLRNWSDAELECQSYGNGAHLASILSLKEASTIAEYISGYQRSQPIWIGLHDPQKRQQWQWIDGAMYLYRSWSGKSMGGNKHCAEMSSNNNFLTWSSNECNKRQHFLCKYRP
CHI3L1 (Homo sapiens), P36222, sequence (P36222 whole entry): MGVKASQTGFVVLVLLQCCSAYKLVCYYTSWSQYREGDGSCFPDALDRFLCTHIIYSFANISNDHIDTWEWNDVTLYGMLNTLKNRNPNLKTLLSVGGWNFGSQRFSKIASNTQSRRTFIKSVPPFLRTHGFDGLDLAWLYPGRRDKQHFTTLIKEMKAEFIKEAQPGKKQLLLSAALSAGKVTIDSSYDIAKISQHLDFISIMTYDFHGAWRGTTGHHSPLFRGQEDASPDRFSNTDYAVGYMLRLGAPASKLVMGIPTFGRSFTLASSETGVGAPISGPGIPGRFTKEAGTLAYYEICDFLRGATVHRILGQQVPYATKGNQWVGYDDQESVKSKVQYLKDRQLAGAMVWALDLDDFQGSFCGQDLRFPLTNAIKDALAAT
wLAT-1A (Homo sapiens), Q01650, sequence (Q01650 whole entry): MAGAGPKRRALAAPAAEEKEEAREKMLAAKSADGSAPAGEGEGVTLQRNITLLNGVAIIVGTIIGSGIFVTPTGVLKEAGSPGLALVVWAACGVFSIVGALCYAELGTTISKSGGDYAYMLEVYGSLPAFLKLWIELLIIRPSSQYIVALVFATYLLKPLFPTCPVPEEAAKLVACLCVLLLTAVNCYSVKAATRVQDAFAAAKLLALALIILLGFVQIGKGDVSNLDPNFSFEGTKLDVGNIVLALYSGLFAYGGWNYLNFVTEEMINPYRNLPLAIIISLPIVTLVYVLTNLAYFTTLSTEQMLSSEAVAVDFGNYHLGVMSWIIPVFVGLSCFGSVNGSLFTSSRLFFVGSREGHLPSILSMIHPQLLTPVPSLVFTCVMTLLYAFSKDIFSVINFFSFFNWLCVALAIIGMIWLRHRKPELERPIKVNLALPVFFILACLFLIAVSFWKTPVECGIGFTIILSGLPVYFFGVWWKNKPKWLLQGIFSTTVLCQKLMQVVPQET

Question: With SRLC (Mus musculus), Q8VIF6 as the substance, how does the “glycan array binding signal (z-score)” value [1] read?
Answer: 4.31

Question: What about the “glycan array binding signal (z-score)” value [2] of the same substance?
Answer: 7.13

Question: What about the “glycan array binding signal (z-score)” value [3] of the same substance?
Answer: 4.46

Question: What about the “glycan array binding signal (z-score)” value [4] of the same substance?
Answer: 6.98

Question: And the “glycan array binding signal (z-score)” value (Gal(a1-3)Gal(b1-3)Glc)?
Answer: -0.234

Question: With CHI3L1 (Homo sapiens), P36222 as the substance, how does the “glycan array binding signal (z-score)” value [1] read?
Answer: -0.081

Question: For HARE (Homo sapiens), Q8WWQ8, which “glycan array binding signal (z-score)” value [5] is on record?
Answer: 0.285

Question: Siglec-8 (Homo sapiens), Q9NYZ4 was tested. Which “glycan array binding signal (z-score)” value [6] did it give?
Answer: -0.046

Question: And the “glycan array binding signal (z-score)” value [7]?
Answer: -0.063

Question: What about the “glycan array binding signal (z-score)” value ([8]; mutation: R125K) of the same substance?
Answer: 5.35

Question: What about the “glycan array binding signal (z-score)” value ([4]; mutation: R125K) of the same substance?
Answer: -0.361

Question: What about the “glycan array binding signal (z-score)” value (Fuc(a1-4)GlcNAc; mutation: R125K) of the same substance?
Answer: 2.97

Question: C3b (Homo sapiens), P01024 was tested. Which “glycan array binding signal (z-score)” value [3] did it give?
Answer: -0.595

Question: And the “glycan array binding signal (z-score)” value (Fuc(a1-4)GlcNAc)?
Answer: 3.19

Question: What about the “glycan array binding signal (z-score)” value (Gal(a1-3)Gal(b1-3)GlcNAc) of the same substance?
Answer: 1.35

Question: For Avaren (Actinomycete K97), which “glycan array binding signal (z-score)” value [7] is on record?
Answer: -0.094

Question: And the “glycan array binding signal (z-score)” value [8]?
Answer: -0.109

Question: What about the “glycan array binding signal (z-score)” value [9] of the same substance?
Answer: -0.106

Question: How did the “glycan array binding signal (z-score)” value [10] turn out when Neurocan (Homo sapiens), O14594 was run?
Answer: 2.26

Question: What about the “glycan array binding signal (z-score)” value (Fuc(b1-3)GlcNAc) of the same substance?
Answer: -0.101

Question: “Regenerating Gene IV (Homo sapiens), Q9BYZ8” was tested. Which “glycan array binding signal (z-score)” value [8] did it give?
Answer: -0.14

Question: For CHT (Homo sapiens), which “glycan array binding signal (z-score)” value ([4]; mutation: D138V, E140I) is on record?
Answer: -0.176

Question: What about the “glycan array binding signal (z-score)” value (Fuc(b1-3)GlcNAc; mutation: D138V, E140I) of the same substance?
Answer: -0.132

Question: wLAT-1A (Homo sapiens), Q01650 was tested. Which “glycan array binding signal (z-score)” value [11] did it give?
Answer: 3.91

Question: Which “glycan array binding signal (z-score)” value [11] does the source give for PILRb (Mus musculus), Q2YSF2 here?
Answer: -0.626

Question: What about the “glycan array binding signal (z-score)” value [12] of the same substance?
Answer: 6.25

Question: What about the “glycan array binding signal (z-score)” value [13] of the same substance?
Answer: -0.312

Question: With Aggrecan (Rattus norvegicus), NP_071526 as the substance, how does the “glycan array binding signal (z-score)” value [14] read?
Answer: 0.658

Question: And the “glycan array binding signal (z-score)” value (Gal(a1-3)Gal(b1-3)GlcNAc)?
Answer: -0.05

Question: With MpAFP RI GFP (Marinomonas primoryensis) as the substance, how does the “glycan array binding signal (z-score)” value [15] read?
Answer: 2.56
